# Experimental data: PubChem BioAssay
# Active and inactive are the calls of the source.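 Rule for the calls: active = viability at or below 10% of carrier control in both of two separate runs; inconclusive = viability at or below 10% in only one of the two runs; inactive = the rest.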
# Experiment: SK-BR-3 cell growth inhibitors, pilot screen, 24 h, human (AID 572);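 note: compound exposure lasted between 18 and 24 h rather than exactly 24 h; 100% = carrier-treated control wells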
# Details: SK-BR-3 viability, CellTiter-Glo luminescence, at 10 µM, active compounds read low
row,SMILES,viability
1,O=C(NCCN1CCCCCC1)c1ccc(CS(=O)(=O)c2ccc(Br)cc2)o1,86.5% (inactive)
2,Cc1ccc(S(=O)(=O)NCCOC(=O)Nc2sc(=S)n(C)c2C)cc1,75.5% (inactive)
3,COc1ccccc1CC(=O)Nc1ccc(OC)c(OC)c1,102% (inactive)
4,CCN(CC)C(=O)C1CCCc2c1[nH]c1ccc(Cl)cc21 (stereo not given),102% (inactive)
5,CCOC(=O)N1CCC(NC(=O)C2CCCN(C(=O)c3cc4sccc4n3C)C2)CC1 (stereo not given),113% (inactive)
6,CCOC(=O)c1[nH]c(C)c(C(=O)Nc2ccc(Cl)cc2)c1C,88.5% (inactive)
7,O=C(NC(=O)c1cccc(F)c1)OC[C@@H]1CCCN2CCCC[C@H]12,102% (inactive)
8,COc1ccccc1-n1c(=O)[nH]c2c(C(N)=O)nc(-c3cccnc3)nc21,82.5% (inactive)
9,CC1(C)CC(=O)c2cnc(NC(=O)Cc3ccc(Cl)cc3)nc2C1,71.5% (inactive)
10,CC(C)(NC(=O)N1CCCC1)c1cccc(C(C)(C)NC(=O)N2CCCC2)c1,98% (inactive)
11,COc1ccc(NC(=O)C2CCCN(S(=O)(=O)c3cccc4cccnc34)C2)cc1OC (stereo not given),82% (inactive)
12,CCOc1ccc(CCN2C(=O)C3C4C=CC(C4)C3C2=O)cc1OCC (stereo not given),96% (inactive)
13,COc1ccc(S(=O)(=O)N2CCN(c3ccc(C)cc3C)CC2)cc1OC,94.5% (inactive)
14,O=C(C1CCN(c2nnc(-n3cccc3)s2)CC1)N1CCc2ccccc2C1,88% (inactive)
15,CCOc1cc(C2C3=C(CCCC3=O)N(C)C3=C2C(=O)CCC3)cc(Cl)c1O,106% (inactive)
16,O=C(OCN1C(=O)c2ccccc2C1=O)C1CCCCC1,82% (inactive)
17,Cc1ccc2cccc(SCC(=O)N3CCOCC3)c2n1,103% (inactive)
18,c1ccn2c(SCc3ccc4c(c3)OCCO4)nnc2c1,108% (inactive)
19,c1ccc(C(Cc2nc(-c3ccccn3)no2)c2ccccc2)cc1,96% (inactive)
20,COC(=O)C(C)Sc1nnc2n(-c3cccc(C)c3)c(=O)c3c4c(sc3n12)CCCC4 (stereo not given),87.5% (inactive)

row,SMILES,viability
1,Cc1ccc(-c2noc(CN3C(C)CCCC3C)n2)cc1 (stereo not given),93.5% (inactive)
2,CCn1c(SCC(=O)Nc2ccc(Cl)cc2)nnc1C1CC1,92.5% (inactive)
3,COc1ccc(C2CC(c3ccco3)n3ncnc3N2)cc1 (stereo not given),88% (inactive)
4,COc1ccc(NC(=O)c2cc(C3CC3)on2)c(OC)c1,96.5% (inactive)
5,COc1cc(OC)c2c(c1)OC(c1ccc(OC)c(OC)c1)C(O)C2=O (stereo not given),90.5% (inactive)
6,N#CCCN(Cc1cccnc1)C(=O)Nc1ccc(Cl)c(Cl)c1,118% (inactive)
7,O=C(c1cccc(F)c1)N1CCc2ccccc21,96.5% (inactive)
8,COc1ccc(NC(=O)C2CCCCN2S(=O)(=O)c2ccc(F)cc2)cc1 (stereo not given),91% (inactive)
9,CCN(CC)C(=O)Cn1ncc2c1-c1ccccc1OC2,84.5% (inactive)
10,Cn1c(=O)oc2cc(S(=O)(=O)NC3CCN(Cc4ccccc4)CC3)ccc21,103% (inactive)
11,COCCOC(=O)c1[nH]c2c(c1C)C(=O)CC(c1ccco1)C2 (stereo not given),85% (inactive)
12,COc1ccccc1NC(=O)N(C1CCCC1)C1CCN(C(C)=O)CC1,77.5% (inactive)
13,COc1cc(C(=O)Nc2cccc(-c3nncn3C)c2)cc(OC)c1OC,102% (inactive)
14,CCCCN(CC)CCNC(=O)c1cc2c(C)nc3ccccc3c2o1,91% (inactive)
15,Clc1ccc(SCCCCn2ccnc2)cc1,90.5% (inactive)
16,CCOC(=O)N1CCC(N2C(=O)c3ccccc3C2Nc2cc(Cl)c(OC)cc2OC)CC1 (stereo not given),92.5% (inactive)
17,O=C(Cn1nc(Cc2cccnc2)c2ccccc2c1=O)NCC1CCCO1 (stereo not given),122% (inactive)
18,CCn1cc(SCC(=O)NCC2CCCO2)c2ccccc21 (stereo not given),88% (inactive)
19,Cc1noc(C)c1S(=O)(=O)N1CCN(Cc2ccc3c(c2)OCO3)CC1,82.5% (inactive)
20,CCOC(=O)c1ccc(N2Cc3cc(C)c(C)cc3C2)cc1O,95.5% (inactive)
